Screens as filed in PubChem BioAssay.
Most compounds without a hit are left out; they make up all but 11% or so of the library.
VACV Venus inh = inhibitors of vaccinia virus (Venus reporter); Vaccinia virus Venus reporter expression, fluorescence; Potency, µM (highest dose often 36.5 µM), for inactives: at the highest dose activity change, negative = inhibition, most hits filed as inhibitors; 330,000 tested, 0.46% active; AID 720580; calls by dose curve; tested in A549 cells; note: % is set by controls: 0 for no effect and ±100 for the full control effect; nearly all actives have a fitted effect of over 30% in size
VACV mCherry inh = inhibitors of vaccinia virus infection (mCherry reporter signal) | Vaccinia virus mCherry reporter infection, fluorescence | Potency, µM (highest dose often 36.5 µM), for the others: at the top dose activity change, negative = inhibition, usual class: inhibitors | 310,000 tested, 0.63% active | AID 720579; calls by dose curve; tested in A549 cells; note: % is set by controls: 0 for no effect and ±100 for the full control effect; nearly all actives have a fitted effect of over 35% in size
Pf growth 48h = inhibits P. falciparum growth in the first generation, 48 h; Potency, µM (top dose mostly 28.7 µM), for inactives: top-dose activity change, negative = inhibition, usual class: inhibitors; P. falciparum luciferase growth in erythrocytes, 48 h; 310,000 tested, 5.9% active; AID 504832; note: % is set by controls: 0 for no effect and ±100 for the full control effect
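Luminescence readout; reporter = integrated firefly luciferase in P. falciparum. RBC culture at 2% hematocrit, 0.1% parasitemia final, 37 C/5% CO2; decreased signal taken as growth inhibition.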
NS1 inh = blocks influenza NS1 protein function; 270,000 tested, 0.4% active; Potency, µM (titrated, usually from 46.1 µM), for the others: at the top dose activity, positive = more growth; AID 2326; calls by dose curve; note: actives are rising curves; nearly all actives have a fitted effect of over 50% in size
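Growth recovery, yeast-based: influenza A NS1 expressed in S. cerevisiae causes slow growth, and suppressors are detected by OD600. The parent strain without NS1 is used as positive control.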
HCV inhibitor = blocks hepatitis C virus | Huh7.5.1 HCVcc-Cre infection, luciferase reporter, 44 h | Potency, µM (series often up to 41.8 µM), for the others: at the top dose activity change, negative = inhibition, hits mostly inhibitors | 340,000 tested, 3.4% active; note: % is set by controls: 0 for no effect and ±100 for the full control effect
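Antiviral activity was scored by luciferase reporter output from cells infected with HCVcc-Cre (~0.5 moi) in presence of compound, 44 h infection period, cells seeded 1,000/well 4 h prior.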
Pf growth 96h = P. falciparum growth inhibition at 96 hours | AID 504834 | P. falciparum luciferase reporter growth, 96 h | Potency, µM (top dose mostly 28.7 µM), inactives show at the highest dose activity change, negative = inhibition, hits mostly inhibitors | 320,000 tested, 6.9% active; note: % is set by controls: 0 for no effect and ±100 for the full control effect
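96 h incubation, 37 C, 5% CO2, of luciferase-reporter P. falciparum-infected RBCs (2% hematocrit, 0.05% parasitemia final) with test compounds; endpoint luminescence.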
Starred values were filed as active, the others as inactive; i = inactive; ? = inconclusive; / = not tested or not shown; [ ] = remark or other dose. Unless noted, calls come from the whole dose curve; as a rule, active = well fitted inhibition curve with a large enough effect; inconclusive = small, poorly fitted or top-dose-only effect, or another doubt; inactive = no such curve, though single readings can be large or run the other way. Potency is the fitted concentration of half-maximal effect.

SMILES	VACV Venus inh	VACV mCherry inh	Pf growth 48h	NS1 inh	HCV inhibitor	Pf growth 96h
CCOc1ccccc1-n1c(=S)sc2c(=O)n(-c3ccc(F)cc3)c(SCC(=O)O)nc21	-1%	i	?	6%	13%	27%
COc1ccc(-c2nc3scc(CCNS(=O)(=O)c4ccc5c(c4)OCCO5)n3n2)cc1OC	-6%	-11%	/	/	/	/
Cc1ccc(NC(=O)CSc2nc(N)c3c4c(sc3n2)CSC(C)(C)C4)cc1	?	-7%	-9%	3%	11µM*	?
O=C(C[n+]1cc(-c2ccccc2)n2c1CCC2)Nc1nc(-c2ccc(F)cc2)cs1	-9%	i	?	5%	0.71µM*	10µM*
COc1ccc(/C=N/n2cncn2)cc1COc1ccc(NC(C)=O)cc1	-5%	i	13%	-3%	?	1%
CCOC(=O)c1c(C)nc2sc3c(c2c1-c1ccc(OC)cc1)NC(c1ccccc1)NC3=O (configuration not stated)	-29%	/	13µM*	6%	?	4.1µM*
COc1ccc(-n2c(Cc3cccn3C)nnc2SCC(=O)Nc2ccccc2C)cc1	/	/	/	-2%	9%	6.6µM*
CC(C)(CO)NC12CC3CC(CC(C3)C1)C2	-3%	-9%	9%	/	8%	12%
CC(C)C(=O)N1CCc2cc(-c3csc(N)n3)ccc21	?	?	10µM*	-41%	-27%	-12%
CS(=O)(=O)N(CC(=O)N1CCN(Cc2ccc3c(c2)OCO3)CC1)Cc1ccc(Cl)cc1	/	/	/	-15%	13µM*	1.9µM*
O=C(c1[nH]c(C(F)(F)F)nc1-c1ccccc1)N1CCN(c2ccccn2)CC1	-10%	i	/	/	/	/
CC1(C)Cc2c(c(N3CCCC3)nc3sc4c(N5CCNCC5)ncnc4c23)CO1	/	/	?	4%	14µM*	?
CCCC1=[N+](CC)CCn2c(C)ccc21	-22%	-23%	4.7µM*	4%	6%	29%
CCOC(=O)c1c(C)n(-c2ccccc2)c2ccc(O)cc12	-20%	-23%	?	2%	10µM*	5.9µM*
CCOc1ccccc1/C=C/c1onc(C)c1S(=O)(=O)N1CCC(C(=O)N(CC)CC)CC1	-25%	-7%	10µM*	18%	?	12%
CN(C)CCCNC(=O)C[C@H]1C[C@H](C(=O)N2CCOCC2)[C@@]2(CCC3CCCC3)c3[nH]c4cc(CCC(=O)N(C)C)ccc4c3CCN2C1=O	-15%	i	/	/	29%	/
CC(NCC(=O)Nc1cc(S(=O)(=O)N2CCCCCC2)ccc1Cl)c1ccccc1 (configuration not stated)	/	/	?	/	13µM*	?
Cc1cc(N2CCN(C)CC2)ccc1NC(=O)c1ccc(-c2ccc(Cl)cc2)o1	-14%	?	?	/	14µM*	4.1µM*
COc1ccc(NS(=O)(=O)c2cccc(C(=O)N/N=C/c3ccccn3)c2)cc1	-2%	-3%	0%	2%	-1%	0%
COc1cccc(/C=N/N2CCN(C3c4ccccc4-c4ccccc43)CC2)c1O	/	/	13µM*	-3%	-11%	?
COc1cc(/C=C2/SC(=S)NC2=O)ccc1OS(=O)(=O)c1ccc(C)cc1	-25%	-15%	-26%	10%	6%	12µM*
COc1ccccc1CNC(=O)Nc1nc(C(N)C(C)C)cs1 (configuration not stated)	-9%	i	/	/	/	/
CC(C)C[C@@]12C(=O)N(c3ccc(Br)cc3)C(=O)N1[C@H](c1ccc(Br)cc1)[C@@H]1C(=O)N(C(C)(C)C)C(=O)[C@@H]12	?	i	-40%	19%	-3%	?
COc1ccccc1CNC(=O)C(NC(=O)c1ccc(C)cc1)C(C)C (configuration not stated)	-6%	i	3%	/	-16%	?
O=C(Nc1cccc(-c2nnc(-c3ccco3)o2)c1)c1ccccc1	-15%	i	-17%[5.75 µM]	/	-27%	-13%
SMILES	VACV Venus inh	VACV mCherry inh	Pf growth 48h	NS1 inh	HCV inhibitor	Pf growth 96h
OCc1ccccc1	-8%	-16%	5.4µM*	/	/	6µM*
COc1cc(/C=C(/C#N)C(=O)NCc2ccccc2)cc(OC)c1OC	/	/	?	-32%	-9%	?
O=C(O)c1ccc(NC(=O)c2ccccc2NC(=O)c2ccccc2Br)cc1	-5%	-10%	3%	28%	12%	?
CC(=O)c1ccc(NC(=O)CN2CCC(C(=O)c3ccc(F)cc3)CC2)cc1	-10%	-19%	?	12%	?	-15%
O=C(Cn1cc2c(n1)CCCC2)Nc1ccccc1Br	-5%	-5%	/	-58%	-6%	31%
O=C1NC(Cc2ccc(O)cc2)c2nc3cc(Cl)ccc3c(=O)n2-c2ncccc21 (configuration not stated)	-14%	i	/	/	/	/
COc1ccc2cc3c(N)nn(C(=O)C4CCC(C(C)(C)C)CC4)c3nc2c1 (configuration not stated)	14µM*	?	?	21%	5%[8.37 µM]	?
COCCN(CC(=O)NCC1CCCO1)C(=O)CCC(=O)Nc1cc(C)on1 (configuration not stated)	-5%	-17%	19%	3%	4%	1.7µM*
O=C(CSCc1ccc(F)cc1)NCc1ccc2c(c1)OCO2	-14%	?	-17%	/	?	8%
CCOC(=O)c1c(-c2ccccc2)n(C)c2ccc(O)cc12	/	/	/	-1%	?	?
CCCCNC(=O)CC1N=C2c3ccccc3N=C(SCC(=O)Nc3ccccc3OC)N2C1=O (configuration not stated)	/	/	10µM*	7%	2%	64%
COC1CCN(C(=O)c2ccc(OC3CCN(Cc4ccccn4)CC3)cc2)CC1	3%	5%	-7%	?	23%	?
CCCOc1ccc(CCCN=C(N)N)cc1Cl	?	-30%	?	-3%	8.9µM*	-12%
Cc1cc(OC(=O)CCNC(=O)OC(C)(C)C)c2c3c(c(=O)oc2c1)CCC3	/	/	4.7µM*	12%	?	4.7µM*
COc1ccc(CN(C)C(=O)c2cccc(S(=O)(=O)N3CCCc4ccccc43)c2)c(OC)c1OC	/	/	/	/	11µM*	/
CCOc1ccc(S(=O)(=O)Nc2ccc(S(=O)(=O)N3CCOCC3)cc2)cc1	-7%	/	-6%	-64%	?	-4%
O=C(c1ccccc1)N1CCN(C(=O)c2ccccc2)c2ccccc21	-15%	-12%	/	/	3.2µM*	/
O=C(Nc1nc(-c2cccs2)cs1)c1ccc(Cl)cc1	-18%	-11%	-3%	-52%	?	/
COc1ccc([C@@H]2[C@@H]3C(=O)N(C(C)(C)C)C(=O)[C@@H]3[C@]3(CC(C)C)C(=O)N(c4ccccc4)C(=O)N23)cc1	-8%	-23%	?	-9%	8%	?
COc1cccc(CNC(=O)N[C@@H](CC(C)C)C(=O)O)c1	13%	/	/	8%	7%	-14%
CCOC(=O)CNC(=S)N(Cc1ccco1)Cc1ccccc1Cl	-2%	i	-14%	1%	5%	2.6µM*
